The supplement of paper PMC6555819

Tests used:
Experiment in all cases: PBM binding z-score (relative to random genomic background probes); higher = stronger binding; sequences stand for … in GC…GCGATTGACAGCGTAGAATGAAGG
[1] = test system: RARb homodimer (NR concentration 270 nM)
Summary of the method: (§1)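 Random background probes are the reference for binding z-scores. These scores derive from regression-normalized fluorescence on custom Agilent 4×180K protein-binding microarrays incubated 1 h with ligand-free nuclear receptor dimers. Binding was detected with antibodies against each partner (one per run).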

[2] = test system: RARg:RXRa (NR concentration 270 nM, RXRa partner concentration 90 nM)
Summary of the method: as §1

[3] = test system: RARg homodimer (NR concentration 270 nM)
Summary of the method: as §1

[4] = test system: RXRa DBDmut IVT, anti-RXR (DBD mutation: RXRa K156A/R161A, NR concentration 90 nM)
Summary of the method: as §1

[5] = test system: RXRa homodimer (NR concentration 180 nM)
Summary of the method: as §1

[6] = test system: THRa:RXRa (NR concentration 90 nM, RXRa partner concentration 90 nM)
Summary of the method: as §1

[7] = test system: THRa homodimer (NR concentration 90 nM)
Summary of the method: as §1

[8] = test system: VDR homodimer (NR concentration 270 nM)
Summary of the method: as §1

Row | Sequence | PBM binding z-score [1] | PBM binding z-score [2] | PBM binding z-score [3] | PBM binding z-score [4] | PBM binding z-score [5] | PBM binding z-score [6] | PBM binding z-score [7] | PBM binding z-score [8]
1 | CAAACTAGGTCAAGAGGTCAAAGGCCGCTTCCCG | 5.53 | 8.17 | 7.84 | 2.67 | 7.98 | 4.21 | 2.35 | 4.46
2 | CGTCAAAGTTCAAGGTTACGTAACAGAAAGCAGC | 4.45 | 5.57 | 6.33 | 4.73 | 4.85 | 3.43 | 1.33 | 3.55
3 | CGAACTAGGTCAAAGGACAGTGAAAGGCGACGTA | 2.83 | 3.94 | 4.27 | 1.3 | 3.33 | 2.58 | 0.464 | 0.47
4 | GGAACGAGCGCAAAGTTGATAGCATCTGTCGACG | -0.951 | -0.446 | -0.392 | -0.219 | -0.2 | -0.823 | -1.24 | -0.905
5 | ATATGTAGGTTAGGGACATTCAGAAAGTAGGGAA | 1.11 | 0.67 | 1.27 | 0.8 | 0.406 | 2.32 | 1.51 | 0.36
6 | CGAACTAGGTCACAAGGACAGTGAAGAGGTTGGA | 3.36 | 4.24 | 4.8 | 1.32 | 3.1 | 3.33 | 1.7 | 0.816
7 | CGAACTAGGCCAAAGGACAGTGAAAGGCGACGTA | 0.837 | 0.441 | 1.2 | -0.376 | 0.196 | -0.277 | -0.915 | -0.627
8 | CCGAGTAGGTTACGAGGGGGCATTCCGTGCGAAT | 1.89 | 3.09 | 2.37 | 1.01 | 2.12 | 3.56 | 0.446 | 2.75
9 | CGTCCAAGGTCAAAGGTCAGTAAAGAGATGACGG | 5.42 | 8.65 | 8.13 | 3.88 | 10.4 | 4.82 | 2.37 | 3.52
10 | CTATGTAGATTAAGGGGGTCATTCAGTTTGAAAG | 3.68 | 4.14 | 2.94 | 2.82 | 5.19 | 3.74 | 2.37 | 5.58
11 | CAATCTAGGTCACAGAGGTCAAAGTCCGTGCGTA | 5.7 | 7.55 | 7.82 | 3.44 | 8.19 | 4.8 | 3.43 | 7.51
12 | GATAAAGGGTCAGCTAGAGGCCAGAGTATGGAAA | 4.46 | 7.34 | 6.77 | 1.54 | 5.05 | 3.06 | -0.108 | 0.772
13 | ATATGTCGGTTAGGGTCATTCAGAAAGTAGGGAA | 3.22 | 3.91 | 3.09 | 2.46 | 4.81 | 4.36 | 3.4 | 4.14
14 | CCGAGTAGGTTACGAGGGGACATTCAGTGCGAAT | 1.22 | 1.25 | 1.25 | 0.594 | 0.907 | 4.11 | 0.165 | 1.46
15 | ATCGAAGGGTCGAAGGTGAGTATACCCACCCGAA | 1.32 | 2.67 | 1.99 | 0.0916 | 3.12 | 1.05 | -0.355 | 0.519
16 | CCTTACGGGTCACTTACAGGTTATAGCATTTGGA | 3.2 | 5.65 | 4.51 | 2.19 | 4.62 | 2.95 | 0.577 | 1.66
17 | CCTAGTGGGTCAGGAGGTCACACACCGGATATGA | 4.61 | 6.26 | 5.86 | -0.339 | 6.15 | 3.73 | 2.04 | 2.09
18 | CCTACTGGGCCATTCAGAGGACATTGATCATATG | 0.736 | 0.858 | 0.53 | -0.28 | -0.174 | 0.676 | 0.238 | 0.541
19 | ATCGAAAGGGCGTGAGGTGAGTATACAGAAAGGC | 1.44 | 1.47 | 1.36 | -0.0845 | 1.17 | 2.12 | 1.08 | 0.15

Row | Sequence | PBM binding z-score [1] | PBM binding z-score [2] | PBM binding z-score [3] | PBM binding z-score [4] | PBM binding z-score [5] | PBM binding z-score [6] | PBM binding z-score [7] | PBM binding z-score [8]
20 | ATATGTAGGTTAGGGTCGTTCAGAAAGTAGGGAA | 2.05 | 1.69 | 1.16 | 1.52 | 2.44 | 2.85 | 1.95 | 2.55
21 | GCTTACGGGTCAAAGGTTATAACATGAATAGAAT | 3.48 | 6.91 | 4.77 | 2.43 | 9.77 | 4.13 | 0.296 | 1.8
22 | TAGCCTCGGTCATTCAGGGGCCAGTATAGAAAGC | 2.44 | 3.5 | 3.37 | -0.617 | 0.151 | 1.46 | -0.717 | -0.088
23 | CGAACTAGGTTACCAGGACAGTGAAGAGGTTGGA | 1.01 | 0.707 | 1.05 | 0.48 | 0.367 | 1.62 | 0.878 | 0.0565
24 | AGAATGAGGTTACCAAAGATCAGTGAAACGCTTG | 0.66 | 2.09 | 1.51 | 1.14 | 2.67 | 2.65 | 0.639 | 0.206
25 | CGAACTAGGTAACCAGGACAGTGAAGAGGTTGGA | 0.378 | 0.0852 | 0.279 | -0.359 | 0.345 | 1.37 | 0.609 | -0.193
26 | CCTTACGGGTCAGTGACAGGTTATAGCATTTGGA | 2.85 | 4.61 | 3.43 | 1.05 | 3.29 | 2.15 | 0.134 | 0.572
27 | CTATGTAGGTTAAGGGGGTCATTCAGTTTGAAAG | 3.93 | 5.34 | 4 | 2.56 | 6.26 | 3.95 | 2.19 | 4.98
28 | CTATGTAGGTTAAGGGGGTCATCCAGTTTGAAAG | 4.02 | 5.27 | 4.17 | 2.11 | 5.94 | 3.97 | 1.94 | 4.9
29 | CTATGTCGGTTAAGGGGGTCATTCAGTTTGAAAG | 4.04 | 4.91 | 4.15 | 2.98 | 5.04 | 3.9 | 3.17 | 6.54
30 | ATCTCTAGGTAAAGTTCATTGAAAGATCGATAGA | 1.97 | 2.99 | 3.16 | 2.96 | 2.49 | 1.84 | 0.478 | 4.56
31 | CGAACTAGGTCACCAGGACAGGGAAGAGGTTGGA | 3.18 | 4.35 | 4.97 | 1.23 | 2.96 | 3.26 | 1.9 | 0.549
32 | TCGAGTAGGTTAAGGGGGCATTCAGGGATGAAGA | 2.37 | 3.17 | 2.01 | 1.92 | 2.62 | 3.58 | 1.48 | 3.24
33 | ATATGTAGGTTAGGGTCATTCTGAAAGTAGGGAA | 3.35 | 3.61 | 2.78 | 2.79 | 4.88 | 4.05 | 3.12 | 3.77
34 | TCGAGTAGGGTACGGGGGCATTCAGGGATGAAGA | 1.81 | 2.33 | 1.97 | 2.6 | 1.67 | 4.02 | 1.48 | 3.8
35 | CGATGTAGGTTAAGGGGGTCATTCAGTTTGAAAG | 3.87 | 5.19 | 4.02 | 2.93 | 5.85 | 3.81 | 2.8 | 6.65
36 | CCTCGGAGGACACCAGGAGGTCAGAGCTGCCAGA | 3.49 | 3.94 | 3.53 | -0.302 | 2.11 | 2.93 | 1.37 | 1.13
37 | CCTAGCAGACCAATCTGGGTCACTCAAGGCTTGA | 1.75 | 0.672 | 0.527 | 0.174 | 0.711 | 2.64 | 0.374 | 0.0917
38 | ATATGTAGGTTACATCCGAGTCATTCAGGCTATG | 0.405 | 0.915 | 1.04 | 0.858 | 1.04 | 0.785 | 0.511 | 0.236

Row | Sequence | PBM binding z-score [1] | PBM binding z-score [2] | PBM binding z-score [3] | PBM binding z-score [4] | PBM binding z-score [5] | PBM binding z-score [6] | PBM binding z-score [7] | PBM binding z-score [8]
39 | ATCGAAAGGTCGTGAGGTGACTATACAGAAAGGC | 3.07 | 4.7 | 3.57 | 1.29 | 5.22 | 3.87 | 1.85 | 0.91
40 | TATACTGGGTCAAAGGCCAGAGTACGAATGTCGA | 2.9 | 3.96 | 3.88 | 0.958 | 3.99 | 2.24 | 0.212 | 1.37
41 | CTATGTAGGTTAAGGGGGCCATTCAGTTTGAAAG | 1.71 | 2.17 | 1.78 | 1.21 | 1.73 | 2.02 | 0.914 | 1.98
42 | ACTCGGAGGACAAAGGTAAGAGCTACGCCAGTGA | 0.319 | 1.08 | 1.1 | 0.376 | 0.494 | 0.863 | -0.169 | -0.2
43 | CTCGAAAGGTCGTGGTCAGGTGAGTATACCAAAC | 3.25 | 5.58 | 4.34 | 1.88 | 5.4 | 4.01 | 0.825 | 1.13
44 | CGAACTAGGTTAAAGGACAGTGAAAGGCGACGTA | 1.34 | 1 | 1.38 | -0.1 | 0.702 | 0.788 | -0.308 | -0.464
45 | CCGAGTAGGTTACGAGGGGGCATTCACTGCGAAT | 2.02 | 3.01 | 2.43 | 1.06 | 1.98 | 3.81 | 0.568 | 2.51
46 | CCTACTGGGCCAATGTCATTGATCAGTCAAAGCA | 0.109 | 0.114 | 0.0827 | -0.907 | -0.139 | -0.112 | -0.837 | -0.862
47 | CGTCCAAGGTCATAGGAGTTCAGTGAAGACAGAT | 4.79 | 6.25 | 6.57 | 4.22 | 6.23 | 4.71 | 2.7 | 5.97
48 | CGAACTAGGTCCTTGACAGGACAGTGAATAGTAA | -0.115 | 0.0551 | -0.0699 | 0.0443 | -0.00915 | 0.388 | -0.275 | -0.117
49 | TCTCGGAGGACACGAAAGGTCAGAACTCGACATC | 4.38 | 4.56 | 5.19 | 0.955 | 3.93 | 3.46 | 1.48 | 1.29
50 | CGAACTAGGTCACCAGGAGAGTGAAGAGGTTGGA | 3.18 | 4.34 | 5.04 | 1.08 | 3.02 | 2.98 | 1.09 | 0.207
51 | TCTAGCTGGTCACGGAGGTCACACACGACGGGTA | 4.17 | 4.88 | 5.01 | 0.665 | 5.01 | 3.67 | 2.27 | 2.72
52 | CGAACTCGGTCACCAGGACAGTGAAGAGGTTGGA | 1.97 | 2.47 | 3.48 | 0.319 | 1.01 | 1.86 | 0.326 | 0.21
53 | CGAACTAGGTCAAAGGAAAGTGAAAGGCGACGTA | 2.25 | 3.46 | 4.01 | 1.15 | 2.39 | 1.95 | 0.083 | 0.538
54 | CCGAGTAGGTTACAAGGGGGCATTCAGTGCGAAT | 2.41 | 2.84 | 2.42 | 1.47 | 2.1 | 3.61 | 0.507 | 3.51
55 | TAGCCTAGGTCATAGGCCAGTATACCACGCGAAC | 2.58 | 3.89 | 4.21 | 0.7 | 3.51 | 2.65 | 0.622 | 0.651
56 | TCGAGTAGGTTACGGGGGGATTCAGGGATGAAGA | 1.73 | 2.76 | 2.33 | 2.47 | 2.04 | 3.42 | 1.85 | 2.02
